Measurements published in the supplement of paper PMC11732987, “Enantioselective OTUD7B fragment discovery through chemoproteomics screening and high-throughput optimisation” (Communications Chemistry, 2025).

Assays:
Assay in all cases: log2 ratio of Biotin-Ahx-Ub-VS probe labelling (fragment/DMSO); higher = less target engagement (more negative = stronger competition), active = hit call of the paper (q ≤ 0.05, log2 ratio ≤ -1)
Conditions in all cases: compound concentration: 200 uM; treatment time: 3 h
USP34 = USP34 (UniProt Q70CQ2)
In short: (§1)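 The table lists average log2 ratios of fragment over vehicle, from an unpaired t-test on global-median-normalised Spectronaut label-free quantities. Proteins with ≥2 unique peptides were used. Samples were HEK293T lysate (495 µg) treated in triplicate with fragment at 200 µM or vehicle for 3 h, then with Biotin-Ahx-Ub-VS (0.5 µM final) for 1 h, with labelled DUBs NeutrAvidin-enriched and run by diaPASEF LC-MS/MS.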

USP36 = biological target: T1, USP36 (UniProt Q9P275)
T1 sequence (whole entry): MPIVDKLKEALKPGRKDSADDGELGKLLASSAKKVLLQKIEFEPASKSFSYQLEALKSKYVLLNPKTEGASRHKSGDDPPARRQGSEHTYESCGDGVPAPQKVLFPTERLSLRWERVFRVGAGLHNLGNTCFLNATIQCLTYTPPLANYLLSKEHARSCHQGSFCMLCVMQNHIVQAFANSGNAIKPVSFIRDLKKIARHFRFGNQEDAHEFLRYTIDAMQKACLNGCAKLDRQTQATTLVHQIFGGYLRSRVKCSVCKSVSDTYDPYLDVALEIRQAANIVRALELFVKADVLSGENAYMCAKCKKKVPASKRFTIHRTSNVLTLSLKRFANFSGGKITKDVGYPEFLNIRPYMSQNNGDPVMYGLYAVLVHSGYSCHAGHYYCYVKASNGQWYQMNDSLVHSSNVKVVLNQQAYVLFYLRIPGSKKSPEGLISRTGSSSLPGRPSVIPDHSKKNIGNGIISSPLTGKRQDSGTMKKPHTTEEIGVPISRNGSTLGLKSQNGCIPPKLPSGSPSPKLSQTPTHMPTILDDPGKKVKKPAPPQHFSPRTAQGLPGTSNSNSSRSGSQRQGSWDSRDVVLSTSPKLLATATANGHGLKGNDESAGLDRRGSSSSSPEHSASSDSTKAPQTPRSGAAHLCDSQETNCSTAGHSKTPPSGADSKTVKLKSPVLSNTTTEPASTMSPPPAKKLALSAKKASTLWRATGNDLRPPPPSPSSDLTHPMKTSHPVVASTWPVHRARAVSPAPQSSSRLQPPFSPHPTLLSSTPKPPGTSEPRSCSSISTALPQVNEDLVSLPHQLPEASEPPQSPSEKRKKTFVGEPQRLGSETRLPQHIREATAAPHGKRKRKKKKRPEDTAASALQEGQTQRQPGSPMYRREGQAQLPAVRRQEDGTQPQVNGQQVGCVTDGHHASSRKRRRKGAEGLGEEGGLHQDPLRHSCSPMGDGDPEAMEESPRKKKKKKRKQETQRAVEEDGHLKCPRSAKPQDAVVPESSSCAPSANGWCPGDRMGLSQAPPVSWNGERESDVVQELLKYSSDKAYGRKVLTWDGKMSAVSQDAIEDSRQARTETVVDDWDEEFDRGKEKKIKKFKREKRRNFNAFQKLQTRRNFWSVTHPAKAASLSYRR
In short: as §1

USP38 = biological target: T2, USP38 (UniProt Q8NB14)
T2 sequence (whole entry): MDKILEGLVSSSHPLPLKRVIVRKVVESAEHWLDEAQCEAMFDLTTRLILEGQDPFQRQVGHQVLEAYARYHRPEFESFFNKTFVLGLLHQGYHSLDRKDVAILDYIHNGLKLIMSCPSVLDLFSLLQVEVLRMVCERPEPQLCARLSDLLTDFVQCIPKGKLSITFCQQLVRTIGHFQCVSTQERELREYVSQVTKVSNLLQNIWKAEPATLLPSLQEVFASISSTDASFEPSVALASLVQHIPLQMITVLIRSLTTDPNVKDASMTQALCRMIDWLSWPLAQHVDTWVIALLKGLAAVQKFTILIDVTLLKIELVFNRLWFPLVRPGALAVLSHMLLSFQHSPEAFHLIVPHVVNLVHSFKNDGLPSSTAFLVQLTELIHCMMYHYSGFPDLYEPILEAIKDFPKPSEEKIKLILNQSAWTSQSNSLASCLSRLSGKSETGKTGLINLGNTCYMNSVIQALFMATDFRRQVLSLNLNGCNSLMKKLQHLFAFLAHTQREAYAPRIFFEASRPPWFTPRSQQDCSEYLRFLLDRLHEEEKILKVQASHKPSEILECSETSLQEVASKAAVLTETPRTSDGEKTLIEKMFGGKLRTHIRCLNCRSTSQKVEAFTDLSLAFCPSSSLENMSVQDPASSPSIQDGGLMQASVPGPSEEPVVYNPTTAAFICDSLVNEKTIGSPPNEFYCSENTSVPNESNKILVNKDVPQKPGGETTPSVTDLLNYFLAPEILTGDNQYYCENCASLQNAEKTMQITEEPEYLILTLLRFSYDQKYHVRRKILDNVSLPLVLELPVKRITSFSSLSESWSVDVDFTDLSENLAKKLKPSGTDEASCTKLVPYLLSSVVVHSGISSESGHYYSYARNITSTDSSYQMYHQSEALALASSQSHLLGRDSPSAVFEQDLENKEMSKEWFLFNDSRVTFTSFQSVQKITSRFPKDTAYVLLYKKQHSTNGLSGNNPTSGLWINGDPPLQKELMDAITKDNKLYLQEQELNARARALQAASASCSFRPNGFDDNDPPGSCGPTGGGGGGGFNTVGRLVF
In short: as §1

USP39 = biological target: T3, USP39 (UniProt Q53GS9)
T3 sequence (whole entry): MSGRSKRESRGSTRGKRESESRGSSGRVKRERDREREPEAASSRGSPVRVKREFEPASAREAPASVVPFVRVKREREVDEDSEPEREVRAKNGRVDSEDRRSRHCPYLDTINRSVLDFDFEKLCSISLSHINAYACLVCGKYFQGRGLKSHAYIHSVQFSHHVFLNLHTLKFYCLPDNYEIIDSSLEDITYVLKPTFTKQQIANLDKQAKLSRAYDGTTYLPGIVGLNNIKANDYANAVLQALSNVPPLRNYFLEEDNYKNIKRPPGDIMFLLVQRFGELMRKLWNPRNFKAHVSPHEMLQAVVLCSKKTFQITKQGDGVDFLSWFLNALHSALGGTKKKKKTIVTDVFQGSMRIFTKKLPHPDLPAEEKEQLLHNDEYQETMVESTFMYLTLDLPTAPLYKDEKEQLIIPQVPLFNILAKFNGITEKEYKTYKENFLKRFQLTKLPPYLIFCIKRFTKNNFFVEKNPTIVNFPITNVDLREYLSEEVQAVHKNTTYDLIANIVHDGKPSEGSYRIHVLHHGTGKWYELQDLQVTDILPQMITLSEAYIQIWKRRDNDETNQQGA
In short: as §1

USP4 = biological target: T4, USP4 (UniProt Q13107)
T4 sequence (whole entry): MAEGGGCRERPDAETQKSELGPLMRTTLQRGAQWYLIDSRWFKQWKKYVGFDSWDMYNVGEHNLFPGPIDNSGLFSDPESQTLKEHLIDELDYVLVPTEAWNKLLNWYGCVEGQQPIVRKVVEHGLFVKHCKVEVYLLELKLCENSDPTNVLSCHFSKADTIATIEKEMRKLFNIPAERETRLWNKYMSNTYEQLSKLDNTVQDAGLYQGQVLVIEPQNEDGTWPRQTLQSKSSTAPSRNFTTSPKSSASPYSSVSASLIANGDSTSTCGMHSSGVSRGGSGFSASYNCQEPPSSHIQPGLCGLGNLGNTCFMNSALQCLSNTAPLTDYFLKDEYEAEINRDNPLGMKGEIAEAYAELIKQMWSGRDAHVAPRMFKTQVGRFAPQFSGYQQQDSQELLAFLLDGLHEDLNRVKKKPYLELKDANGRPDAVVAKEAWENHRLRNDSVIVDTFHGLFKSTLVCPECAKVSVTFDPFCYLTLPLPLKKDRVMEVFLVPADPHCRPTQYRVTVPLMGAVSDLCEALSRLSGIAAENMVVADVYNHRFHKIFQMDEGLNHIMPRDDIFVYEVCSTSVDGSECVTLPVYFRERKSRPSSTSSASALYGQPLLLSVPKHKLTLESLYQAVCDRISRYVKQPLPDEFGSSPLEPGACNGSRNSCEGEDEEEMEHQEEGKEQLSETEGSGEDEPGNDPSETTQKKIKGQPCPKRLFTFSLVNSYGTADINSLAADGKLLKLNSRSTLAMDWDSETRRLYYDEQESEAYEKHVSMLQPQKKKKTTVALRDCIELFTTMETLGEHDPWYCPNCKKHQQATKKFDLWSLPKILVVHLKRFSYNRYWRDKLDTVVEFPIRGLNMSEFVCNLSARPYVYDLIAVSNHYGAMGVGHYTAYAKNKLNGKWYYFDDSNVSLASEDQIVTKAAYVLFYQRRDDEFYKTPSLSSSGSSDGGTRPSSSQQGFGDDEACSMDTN
In short: as §1

Measured: log2 ratio of Biotin-Ahx-Ub-VS probe labelling

Sequence of USP34 (Q70CQ2 whole entry, the tested form may be a part): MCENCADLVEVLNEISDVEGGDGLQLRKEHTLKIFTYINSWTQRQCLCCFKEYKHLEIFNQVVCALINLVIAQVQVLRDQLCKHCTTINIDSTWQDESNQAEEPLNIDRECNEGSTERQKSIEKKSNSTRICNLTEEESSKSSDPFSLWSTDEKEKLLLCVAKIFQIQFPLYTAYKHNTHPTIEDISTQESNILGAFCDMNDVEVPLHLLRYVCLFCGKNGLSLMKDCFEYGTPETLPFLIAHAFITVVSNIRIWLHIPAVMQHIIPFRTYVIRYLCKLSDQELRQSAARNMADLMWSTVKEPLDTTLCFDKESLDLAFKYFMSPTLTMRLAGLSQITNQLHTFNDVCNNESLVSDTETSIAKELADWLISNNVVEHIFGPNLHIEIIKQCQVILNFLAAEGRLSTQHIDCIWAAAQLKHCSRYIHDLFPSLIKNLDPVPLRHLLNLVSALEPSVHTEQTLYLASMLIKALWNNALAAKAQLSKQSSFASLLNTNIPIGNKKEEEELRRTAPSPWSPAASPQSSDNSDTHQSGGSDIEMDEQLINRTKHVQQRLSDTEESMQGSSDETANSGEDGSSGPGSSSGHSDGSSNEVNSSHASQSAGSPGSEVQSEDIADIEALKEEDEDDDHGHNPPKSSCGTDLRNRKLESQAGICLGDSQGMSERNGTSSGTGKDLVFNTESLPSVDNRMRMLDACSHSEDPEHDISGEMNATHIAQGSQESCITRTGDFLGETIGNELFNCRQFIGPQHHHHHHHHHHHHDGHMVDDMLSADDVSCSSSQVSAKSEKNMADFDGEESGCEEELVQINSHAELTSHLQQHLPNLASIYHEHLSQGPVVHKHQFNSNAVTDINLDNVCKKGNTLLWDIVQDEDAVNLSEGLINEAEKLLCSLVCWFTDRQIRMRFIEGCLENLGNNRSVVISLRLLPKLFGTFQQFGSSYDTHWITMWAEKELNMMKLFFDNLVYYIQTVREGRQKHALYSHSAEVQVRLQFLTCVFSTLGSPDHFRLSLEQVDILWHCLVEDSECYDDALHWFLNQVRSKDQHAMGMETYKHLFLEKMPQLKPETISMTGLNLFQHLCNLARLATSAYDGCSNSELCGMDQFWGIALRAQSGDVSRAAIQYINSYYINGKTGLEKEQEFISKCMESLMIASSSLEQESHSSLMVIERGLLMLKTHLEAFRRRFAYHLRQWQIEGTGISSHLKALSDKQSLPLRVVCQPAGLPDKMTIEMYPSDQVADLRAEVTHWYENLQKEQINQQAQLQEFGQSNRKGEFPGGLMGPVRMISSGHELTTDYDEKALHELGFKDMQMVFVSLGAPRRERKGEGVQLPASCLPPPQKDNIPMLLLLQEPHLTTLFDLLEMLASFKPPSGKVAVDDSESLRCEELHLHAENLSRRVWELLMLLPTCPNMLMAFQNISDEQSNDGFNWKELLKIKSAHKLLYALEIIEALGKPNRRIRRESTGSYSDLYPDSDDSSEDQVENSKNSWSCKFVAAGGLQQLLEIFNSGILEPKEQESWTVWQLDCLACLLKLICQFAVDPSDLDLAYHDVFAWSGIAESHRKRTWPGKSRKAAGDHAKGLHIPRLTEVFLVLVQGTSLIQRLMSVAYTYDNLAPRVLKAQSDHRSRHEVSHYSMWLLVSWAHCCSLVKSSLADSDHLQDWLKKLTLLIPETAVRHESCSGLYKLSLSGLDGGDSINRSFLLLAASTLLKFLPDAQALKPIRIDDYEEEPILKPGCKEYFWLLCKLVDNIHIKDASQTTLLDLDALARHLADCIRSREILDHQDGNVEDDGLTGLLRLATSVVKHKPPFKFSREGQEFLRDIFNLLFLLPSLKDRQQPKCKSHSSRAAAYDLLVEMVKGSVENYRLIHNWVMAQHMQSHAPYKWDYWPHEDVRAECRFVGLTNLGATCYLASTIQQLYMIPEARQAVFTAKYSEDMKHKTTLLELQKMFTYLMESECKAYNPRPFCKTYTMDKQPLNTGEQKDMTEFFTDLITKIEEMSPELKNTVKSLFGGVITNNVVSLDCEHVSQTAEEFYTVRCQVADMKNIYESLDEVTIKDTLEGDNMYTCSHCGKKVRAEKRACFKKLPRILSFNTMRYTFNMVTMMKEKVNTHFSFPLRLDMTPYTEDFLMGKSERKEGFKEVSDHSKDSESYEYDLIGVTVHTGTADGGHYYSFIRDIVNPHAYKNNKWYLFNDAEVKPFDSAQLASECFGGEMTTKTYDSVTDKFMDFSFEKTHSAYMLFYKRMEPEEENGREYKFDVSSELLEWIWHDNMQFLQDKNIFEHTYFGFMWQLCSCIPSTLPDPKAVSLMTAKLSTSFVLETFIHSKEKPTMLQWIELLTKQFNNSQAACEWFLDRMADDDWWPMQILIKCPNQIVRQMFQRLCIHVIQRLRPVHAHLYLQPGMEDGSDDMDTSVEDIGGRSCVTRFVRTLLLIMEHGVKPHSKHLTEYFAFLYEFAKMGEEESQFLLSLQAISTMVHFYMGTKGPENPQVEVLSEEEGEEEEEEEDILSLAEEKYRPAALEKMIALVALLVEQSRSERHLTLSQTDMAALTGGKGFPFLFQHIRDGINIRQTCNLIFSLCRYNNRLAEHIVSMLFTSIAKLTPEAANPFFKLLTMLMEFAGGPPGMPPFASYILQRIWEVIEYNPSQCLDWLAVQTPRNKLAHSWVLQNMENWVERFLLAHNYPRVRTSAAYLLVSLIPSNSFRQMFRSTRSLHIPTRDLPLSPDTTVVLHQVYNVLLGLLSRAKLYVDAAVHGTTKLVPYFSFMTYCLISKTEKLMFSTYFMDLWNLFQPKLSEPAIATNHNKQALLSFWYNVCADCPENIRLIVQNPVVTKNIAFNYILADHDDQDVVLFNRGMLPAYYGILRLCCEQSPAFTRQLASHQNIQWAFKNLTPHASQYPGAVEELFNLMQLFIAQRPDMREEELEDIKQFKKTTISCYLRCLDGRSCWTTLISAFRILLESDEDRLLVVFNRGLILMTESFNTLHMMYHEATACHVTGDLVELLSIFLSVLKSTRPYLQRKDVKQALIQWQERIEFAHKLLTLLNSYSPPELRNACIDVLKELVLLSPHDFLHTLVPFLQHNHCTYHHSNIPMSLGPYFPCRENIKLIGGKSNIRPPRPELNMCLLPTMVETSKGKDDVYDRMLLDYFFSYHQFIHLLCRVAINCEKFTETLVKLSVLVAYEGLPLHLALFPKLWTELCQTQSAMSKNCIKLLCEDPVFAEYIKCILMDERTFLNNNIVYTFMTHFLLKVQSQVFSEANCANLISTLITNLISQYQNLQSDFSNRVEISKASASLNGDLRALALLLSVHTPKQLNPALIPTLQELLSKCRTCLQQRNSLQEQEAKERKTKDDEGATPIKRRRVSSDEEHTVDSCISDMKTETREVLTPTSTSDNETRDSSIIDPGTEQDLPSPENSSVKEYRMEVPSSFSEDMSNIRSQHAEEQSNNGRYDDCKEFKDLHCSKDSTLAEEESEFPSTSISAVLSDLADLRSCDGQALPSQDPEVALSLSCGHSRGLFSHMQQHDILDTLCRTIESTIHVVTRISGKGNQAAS

Cc1cccc(NC(=O)[C@@H]2CCCN2C(=O)CCl)n1
inactive: USP34 0.0425 | USP36 -0.0946 | USP38 -0.0719 | USP39 0.179 | USP4 -0.0817
